# Reference: PubChem BioAssay AID1347417 (National Center for Advancing Translational Sciences (NCATS), 2020)
# In all, about 120,000 compounds went through this assay and about 5,300 (4.4%) were called active. Inconclusive results (about 22%) are left out. Many of the other results were omitted from the sample, so actives are more common in it than they were. A number with no mark means an inactive call. Calls follow the shape of the dose curve; as a rule, active = well fitted inhibition curve with a large enough effect; inconclusive = small, poorly fitted or top-dose-only effect; inactive = no such curve, though single readings can be large or run the other way.
# Assay: qHTS Primary assay for Inhibitors of Plasmodium falciparum Dd2 growth in vitro; also: nearly all actives have a fitted effect of over 65% in size;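 as to activity, negative = inhibition: plate controls were DMSO vehicle for no effect and reference drug for full effect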
# Settings: P. falciparum Dd2 growth, SYBR Green, 72 h; series mostly up to 28.9 µM; activity, negative = inhibition: at the top concentration
# How it was run: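 Infected erythrocytes (Dd2, 0.3% parasitemia, 2.5% hematocrit final) are added to compound in RPMI-1640/Albumax II medium, grown 72 h at 37C in low oxygen, then lysed with saponin/Triton-X containing SYBR Green and read by fluorescence.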
# Potency is read from the fitted curve at half-maximal effect.
Compound,outcome,Potency,"activity, negative = inhibition"
CC1=C[C@@H](CN2CCCC2)[C@H](C(C)C)C[C@H]1Cc1nnc(-c2ccc([N+](=O)[O-])cc2)o1,,1.78 µM (active),
O=C(NC[C@H]1OC[C@@H](NC2CCOCC2)[C@@H]1O)C1CCCC1,inactive [at 44.1 µM],,
Cc1cccc(C(=O)N2C[C@@H](Oc3cccnc3)C[C@H]2C(=O)N2CCCC2)c1,,,-18.1%
COc1ccccc1Oc1ncccc1CNC(=O)c1ccc2n[nH]nc2c1,inactive,,
O=C1OC[C@@H]2CCN(Cc3ccccc3)Cc3ccccc3N12,inactive,,
COc1ccc(-c2nc(-c3ccccc3)nc3c2CN(C(=O)c2ccc(C)cc2)CC3)cc1,,11.2 µM (active),
CN1C(=O)c2cccn2CC1C(=O)NC1CCN(Cc2ccccc2)CC1 (stereo unspecified),inactive,,
CC1=C[C@@H](CN(CC2CC2)CC2CC2)[C@H](C(C)C)C[C@H]1Cc1nc2c(C)cccc2[nH]1,,7.08 µM (active),
COc1ccc(N2C(=O)CSC23CCN(C(=O)c2ccc(C)cc2)CC3)cc1,,,-11.5%
O=C(N1CCCC(Cc2nc(C3CCOCC3)no2)C1)C1(c2ccccc2)CC1 (stereo unspecified),,,9.71%
O=C(c1ccccn1)N1CCC2(CC1)C(=O)Nc1ccccc12,,,90.5%
Cc1cccc(-n2ccnc2SCC(=O)Nc2cc(C(F)(F)F)ccc2Cl)c1,,3.55 µM (active),
CC(=O)c1ccc(NC(c2ccc(F)cc2)c2nnc(-c3ccccc3)o2)cc1 (stereo unspecified),inactive,,
COCCNC(=O)C1c2ccccc2C(=O)N(C2CCCC2)C12CCCCC2 (stereo unspecified),inactive,,
O=[S+]([O-])(Nc1cccnc1)c1ccc2c(c1)OCCN(Cc1ccc(F)cc1)C2,inactive [at 44.1 µM],,
CC(=O)N1CC2(CCN(C(=O)CCC(=O)O)CC2)Cc2ccccc21,,,-0.797%
Cc1ccc2c(c1)N1C(=O)OC[C@@H]1CCN(C(=O)c1ccnc(Cl)c1)C2,,,14% [at 44.1 µM]
c1cc(CN2CCCCCC2)cc(-c2nc(C3CCOC3)no2)c1 (stereo unspecified),,8.91 µM (active),
Cn1cc(CC(=O)N2CCCc3ncc(C(=O)NCc4ccc(F)cc4)cc32)c2ccccc21,inactive,,
O=C(O)CCn1ncc2cc(OC3CCN(C(=O)C4CCCC4)CC3)ccc21,inactive [at 44.1 µM],,
O=C(c1ccccc1F)N1CC(Oc2cccc(-c3nc(-c4ccccc4)no3)c2)C1,,,36.6% [at 5.79 µM]
COCCNC(=O)c1ccc(OC2CCN(C/C=C/c3ccco3)CC2)c(Cl)c1,inactive,,
Cc1ccc2c(C(=O)O)cc(NC(=O)C(C)C)cc2n1,,,24%
CCOC(=O)c1[nH]c(C)c(CCC(=O)N2CCN(c3ccccc3)CC2)c1C,,3.98 µM (active),
COC(=O)c1ccc(NC(=O)c2cc(S(=O)(=O)N3CCC(C)CC3)cn2C)cc1,,,13.3%
CN(C)c1ccc(NC(=O)CSc2nc(-c3ccco3)cc(C(F)(F)F)n2)cc1,,,-7.33%
